Data taken from PubChem BioAssay (NCI).
This is part of a sample that, as a whole, favours compounds with a hit. Of some 79,000 tested, about 15% had one in any assay. Calls of active or inactive are those of the source. No stated cut-off is given here; in the data, active means growth inhibition above about 70%; inactive means the rest.

Key:
[1] = NCI Yeast Anticancer Drug Screen. Data for the rad52 strain (AID 147);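 further: 0% = growth of vehicle-treated control cultures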; details: S. cerevisiae rad52 mutant growth inhibition, hits give high values
Summary of the method: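 DNA repair-defective yeast; compound exposure; growth scored against vehicle controls.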

[2] = NCI Yeast Anticancer Drug Screen. Data for the wt1 strain (AID 149);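 further: 0% = growth of vehicle-treated wt1 cultures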; details: S. cerevisiae wt1 strain (SPY 50644) growth inhibition, hits give high values
Summary of the method: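 The wt1 strain was treated with compounds, and growth was compared with vehicle-treated cultures to give inhibition.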

[3] = NCI Yeast Anticancer Drug Screen. Data for the rad50EPP+ strain (AID 151);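 further: 0% = growth of vehicle-treated control cultures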; details: S. cerevisiae rad50 mutant strain, hits give high values
Summary of the method: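 rad50EPP+ yeast treated with test compounds. Readout: growth vs vehicle control.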

[4] = NCI Yeast Anticancer Drug Screen. Data for the mgt1 strain (AID 153); details: S. cerevisiae mgt1 mutant growth inhibition, hits give high values
Summary of the method: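 Growth inhibition relative to vehicle controls was scored for the mgt1 yeast strain after compound exposure.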

[5] = NCI Yeast Anticancer Drug Screen. Data for the rad50 strain (AID 155);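 further: 0% = growth of vehicle-only cultures of the same strain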; details: S. cerevisiae rad50 strain growth inhibition, hits give high values
Summary of the method: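 Cells are treated with compound, grown, and their growth is then scored against vehicle-only cultures of the same repair-deficient yeast strain.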

[6] = NCI Yeast Anticancer Drug Screen. Data for the mec2-1 strain (AID 157); details: S. cerevisiae mec2-1 strain, hits give high values
Summary of the method: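 Growth inhibition is read against vehicle-treated controls after compound exposure of the mec2-1 yeast strain, which is defective in DNA damage repair or cell cycle control.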

[7] = NCI Yeast Anticancer Drug Screen. Data for the rad14 strain (AID 159);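 further: 0% = growth of vehicle-treated control cultures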; details: S. cerevisiae rad14 strain growth inhibition, hits give high values
Summary of the method: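 Readout: yeast growth inhibition, referenced to vehicle-only cultures. Strain bears a defined alteration in DNA damage repair.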

[8] = NCI Yeast Anticancer Drug Screen. Data for the sgs1 mgt1 strain (AID 161);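 further: 0% = growth of cultures given vehicle only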; details: S. cerevisiae sgs1 mgt1 strain, hits give high values
Summary of the method: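 Yeast cells carrying a defined DNA-repair defect were exposed to test compounds. Growth inhibition was measured relative to vehicle-treated controls.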

[9] = NCI Yeast Anticancer Drug Screen. Data for the CLN2oe strain (AID 163);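 further: 0% = growth of vehicle-only control cultures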; details: S. cerevisiae CLN2oe strain, hits give high values
Summary of the method: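 Compound-treated yeast; growth vs vehicle ctrl = % inhibition. Genetically altered strain (cell-cycle control).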

[10] = NCI Yeast Anticancer Drug Screen. Data for the cln2 rad14 strain (AID 165);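 further: 0% = growth equal to vehicle treated cultures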; details: S. cerevisiae cln2 rad14 strain, hits give high values
Summary of the method: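 Growth inhibition, relative to vehicle-treated controls, is the read-out. The test organism is a yeast strain with defined genetic alterations, cln2 rad14.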

[11] = NCI Yeast Anticancer Drug Screen. Data for the bub3 strain (AID 167); details: S. cerevisiae bub3 mutant strain, hits give high values
Summary of the method: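 Part of a panel of yeast mutants defective in DNA damage repair or cell cycle regulation. Each strain is grown with compound, and inhibition is calculated relative to solvent-treated cultures.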

[12] = NCI Yeast Anticancer Drug Screen. Data for the wt2 strain (AID 169);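 further: 0% = growth of vehicle-treated yeast cultures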; details: S. cerevisiae wt2 strain growth inhibition, hits give high values
Summary of the method: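 Compound exposure of yeast; growth compared with vehicle controls; inhibition reported.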

[13] = NCI Yeast Anticancer Drug Screen. Data for the mlh1 strain (AID 171);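 further: 0% = growth of vehicle-treated control cultures of the same strain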; details: S. cerevisiae mlh1 strain growth inhibition, hits give high values
Summary of the method: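 Compounds are applied to a genetically altered yeast strain, and its growth is compared with that of vehicle-treated cultures to give percent inhibition.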

[14] = NCI Yeast Anticancer Drug Screen. Data for the sgs1 strain (AID 173);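 further: 0% = growth of vehicle-only control cultures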; details: S. cerevisiae sgs1 mutant, hits give high values
Summary of the method: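 Compounds applied to genetically altered yeast; growth compared with vehicle-treated cultures to give % inhibition.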

[15] = NCI Yeast Anticancer Drug Screen. Data for the mlh1 rad18 strain (AID 175); details: S. cerevisiae mlh1 rad18 strain growth inhibition, hits give high values
Summary of the method: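 Cells of a genetically altered yeast strain, deficient in DNA damage repair, were treated with compound. Their growth was then compared with that of vehicle-treated cultures to give inhibition.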

[16] = NCI Yeast Anticancer Drug Screen. Data for the rad18 strain (AID 177); details: S. cerevisiae rad18 mutant growth inhibition, hits give high values
Summary of the method: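 Compounds are applied to a repair-deficient yeast strain, and growth is compared with that of vehicle-treated cultures to give percent inhibition.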

[17] = at 5.0 µM (retest, dose inferred, filed as 0.5)
[18] = at 50.0 µM (retest, dose inferred, filed as 5.0)

Measured: growth inhibition

Cc1c(-c2ccccc2)[nH]c2ccccc12
active: [1]; at 33.0 µM 94% | [1]; at 100.0 µM 99% | [2]; at 33.0 µM 92% | [2]; at 100.0 µM 98% | [3]; at 100.0 µM 98% | [4]; at 33.0 µM 95% | [4]; at 100.0 µM 98% | [5]; at 33.0 µM 95% | [5]; [18] 81% | [5]; at 50.0 µM 91.3% | [5]; at 100.0 µM 98% | [6]; at 33.0 µM 94% | [6]; [18] 85% | [6]; at 50.0 µM 92.5% | [6]; at 100.0 µM 98% | [7]; at 33.0 µM 95% | [7]; at 100.0 µM 98% | [8]; [18] 99% | [8]; at 50.0 µM 93.5% | [9]; at 33.0 µM 98% | [9]; at 100.0 µM 99% | [10]; [18] 99% | [10]; at 50.0 µM 92.3% | [11]; at 33.0 µM 95% | [11]; [18] 98% | [11]; at 50.0 µM 91.8% | [11]; at 100.0 µM 98% | [12]; at 100.0 µM 99% | [13]; at 33.0 µM 96% | [13]; at 100.0 µM 98% | [14]; at 33.0 µM 97% | [14]; at 100.0 µM 100% | [15]; [18] 96% | [15]; at 50.0 µM 91.2% | [16]; at 33.0 µM 97% | [16]; at 100.0 µM 99%
inactive: [1]; at 1.2 µM -7% | [1]; at 3.7 µM -8% | [1]; at 11.0 µM -4% | [2]; at 1.2 µM -21% | [2]; at 3.7 µM -12% | [2]; at 11.0 µM -23% | [3]; at 1.2 µM -2% | [3]; at 3.7 µM 20% | [3]; at 11.0 µM 16% | [3]; at 33.0 µM 52% | [4]; at 1.2 µM -19% | [4]; at 3.7 µM -12% | [4]; at 11.0 µM -11% | [5]; at 1.2 µM -4% | [5]; at 3.7 µM -8% | [5]; [17] 33% | [5]; at 11.0 µM -12% | [6]; at 1.2 µM -2% | [6]; at 3.7 µM 8% | [6]; [17] 48% | [6]; at 11.0 µM -2% | [7]; at 1.2 µM -2% | [7]; at 3.7 µM 0% | [7]; at 11.0 µM 2% | [8]; [17] -1% | [9]; at 1.2 µM 5% | [9]; at 3.7 µM 3% | [9]; at 11.0 µM 1% | [10]; [17] 51% | [11]; at 1.2 µM -6% | [11]; at 3.7 µM -7% | [11]; [17] 22% | [11]; at 11.0 µM -15% | [12]; at 1.2 µM 10% | [12]; at 3.7 µM 5% | [12]; at 11.0 µM 6% | [12]; at 33.0 µM 68% | [13]; at 1.2 µM 7% | [13]; at 3.7 µM 8% | [13]; at 11.0 µM 6% | [14]; at 1.2 µM 14% | [14]; at 3.7 µM 19% | [14]; at 11.0 µM 14% | [15]; [17] 38% | [16]; at 1.2 µM 3% | [16]; at 3.7 µM 5% | [16]; at 11.0 µM -9%

COc1cccc(C(c2cc3c(cc2O)OCO3)N2CCOCC2)c1OC (stereo unspecified)
active: [6]; at 50.0 µM 83.8% | [8]; [18] 79% | [15]; [18] 71%
inactive: [1]; at 1.2 µM -2% | [1]; at 3.7 µM 2% | [1]; at 11.0 µM 4% | [1]; at 33.0 µM 23% | [1]; at 100.0 µM 28% | [2]; at 1.2 µM -2% | [2]; at 3.7 µM -2% | [2]; at 11.0 µM -2% | [2]; at 33.0 µM 0% | [2]; at 100.0 µM 3% | [3]; at 1.2 µM -6% | [3]; at 3.7 µM -7% | [3]; at 11.0 µM 0% | [3]; at 33.0 µM 11% | [3]; at 100.0 µM 56% | [4]; at 1.2 µM -3% | [4]; at 3.7 µM -5% | [4]; at 11.0 µM 0% | [4]; at 33.0 µM -3% | [4]; at 100.0 µM 4% | [5]; at 1.2 µM -1% | [5]; at 3.7 µM 2% | [5]; [17] -3% | [5]; at 11.0 µM 1% | [5]; at 33.0 µM 14% | [5]; [18] 48% | [5]; at 50.0 µM 42.1% | [5]; at 100.0 µM 46% | [6]; at 1.2 µM -1% | [6]; at 3.7 µM -1% | [6]; [17] -1% | [6]; at 11.0 µM -2% | [6]; at 33.0 µM -2% | [6]; [18] -9% | [6]; at 100.0 µM 37% | [7]; at 1.2 µM 0% | [7]; at 3.7 µM 4% | [7]; at 11.0 µM 7% | [7]; at 33.0 µM 10% | [7]; at 100.0 µM 21% | [8]; [17] 7% | [8]; at 50.0 µM 42.5% | [9]; at 1.2 µM -4% | [9]; at 3.7 µM -3% | [9]; at 11.0 µM -4% | [9]; at 33.0 µM 5% | [9]; at 100.0 µM 19% | [10]; [17] 1% | [10]; [18] 3% | [10]; at 50.0 µM -30.1% | [11]; at 1.2 µM -4% | [11]; at 3.7 µM -4% | [11]; [17] -13% | [11]; at 11.0 µM -9% | [11]; at 33.0 µM 4% | [11]; [18] 56% | [11]; at 50.0 µM 45% | [11]; at 100.0 µM 11% | [12]; at 1.2 µM -3% | [12]; at 3.7 µM -6% | [12]; at 11.0 µM 5% | [12]; at 33.0 µM 0% | [12]; at 100.0 µM -3% | [13]; at 1.2 µM -3% | [13]; at 3.7 µM -1% | [13]; at 11.0 µM 4% | [13]; at 33.0 µM 7% | [13]; at 100.0 µM 32% | [14]; at 1.2 µM -6% | [14]; at 3.7 µM -7% | [14]; at 11.0 µM 8% | [14]; at 33.0 µM 10% | [14]; at 100.0 µM 60% | [15]; [17] 19% | [15]; at 50.0 µM 9.25% | [16]; at 1.2 µM -3% | [16]; at 3.7 µM 0% | [16]; at 11.0 µM 4% | [16]; at 33.0 µM 10% | [16]; at 100.0 µM 36%

Cn1c2nc3ccccc3c-2nc2ccccc21
active: [1]; at 3.7 µM 88% | [1]; at 11.0 µM 97% | [1]; at 33.0 µM 98% | [1]; at 100.0 µM 98% | [2]; at 11.0 µM 79% | [2]; at 33.0 µM 96% | [2]; at 100.0 µM 97% | [3]; at 3.7 µM 93% | [3]; at 11.0 µM 98% | [3]; at 33.0 µM 98% | [3]; at 100.0 µM 98% | [4]; at 11.0 µM 80% | [4]; at 33.0 µM 97% | [4]; at 100.0 µM 97% | [5]; at 3.7 µM 81% | [5]; [17] 75% | [5]; at 11.0 µM 95% | [5]; at 33.0 µM 97% | [5]; [18] 97% | [5]; at 50.0 µM 98.6% | [5]; at 100.0 µM 96%
inactive: [1]; at 1.2 µM 25% | [2]; at 1.2 µM 6% | [2]; at 3.7 µM 29% | [3]; at 1.2 µM 52% | [4]; at 1.2 µM 4% | [4]; at 3.7 µM 29% | [5]; at 1.2 µM 27% | [6]; at 1.2 µM 10% | [6]; at 3.7 µM 41%
